Assay outcomes as filed in PubChem BioAssay.
Sampled rows, rich in hits. Any-hit rate of the full collection: about 11%.
HttQ103 aggreg: mutant huntingtin aggregation inhibition; PC12 HttQ103-GFP aggregates, Acumen cytometry, 40 h; Potency, µM (doses to about 46.1 µM), for inactives: at the highest dose activity change, negative = inhibition, actives largely listed as inhibitors; hit rate 1.1% among 220,000; AID 1688; further: potency means the concentration at half of the fitted maximal effect; on the % scale 0 is the no-effect control and ±100 the full control effect; nearly all actives have a fitted effect of over 60% in size
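Using laser scanning cytometry, GFP-positive aggregates were counted after lysis of PC12 cells induced with 100 nM tebufenozide to express HTT exon 1 Q103–GFP. Compounds were tested in titration.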
PNC assembly inh: blocks assembly of the perinucleolar compartment; PC3M PTB-GFP, PNC prevalence imaging, 16 h; active compounds read low; activity change (PNC), negative = inhibition, % at 10 µM; hit rate 3.1% among 140,000; AID 2417;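 active means readout at or below -70, meaning at least 70% loss of cells showing the perinucleolar compartment, a nuclear body marking cancer cells; inconclusive means readout between -30 and a set limit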;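 further: plate controls were DMSO wells for no effect and camptothecin positive control wells for full effect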
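Compounds are pinned in duplicate onto adhered PC3M cells stably expressing GFP-tagged PTB and incubated 16 h at 37 C. Cells are then fixed, nuclei stained with Hoechst, and PNC-positive cells counted.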
ALDH1A1 block: ALDH1A1 (human) enzyme inhibition. P00352. Potency, µM (top dose mostly 75.3 µM), for the others: top-dose activity, negative = inhibition, actives largely listed as inhibitors. hit rate 7.3% among 220,000. Purified ALDH1A1, NADH fluorescence, propionaldehyde substrate; active means well fitted inhibition curve with a large enough effect, not every such curve was filed as active; inconclusive means small, poorly fitted or top-dose-only effect, or another doubt; inactive means no such curve, though single readings can be large or run the other way;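 further: potency means the concentration at half of the fitted maximal effect; plate controls were no enzyme wells and a reference inhibitor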
HTT ATP protect: Huntington cell model cytoprotection by ATP luminescence. AID 1471. hit rate 0.14% among 230,000. PC12 HTT-Q103 induced, cytoprotection, ATP luminescence, 40 h. Potency, µM (top dose mostly 56.4 µM), without a hit: cytoprotection (ATP increase), usual class: activators; further: potency means the concentration at half of the fitted maximal effect; % of control where 0% means no effect; nearly all actives have a fitted effect of over 45% in size
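Stable PC12 Q103-GFP cells in serum-supplemented, phenol red-free DMEM; induction by tebufenozide at 100 nM final; compound dose series; cell viability quantified luminescently from ATP.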
RGS12 GoLoco inh: inhibitors of human Gai1-RGS12 GoLoco interaction (red fluorophore) | P63096 | Gai1:RGS12 GoLoco peptide FP, rhodamine, 10 min | Potency, µM (highest dose often 61.6 µM), without a hit: at the top dose activity, negative = inhibition, actives largely listed as inhibitors | hit rate 0.44% among 230,000 | AID 880; active means well fitted inhibition curve with a large enough effect, not every such curve was filed as active; inactive means no such curve, though single readings can be large or run the other way; further: potency means the concentration at half of the fitted maximal effect; on the % scale 0 is the no-effect control and ±100 the full control effect; nearly all actives have a fitted effect of over 30% in size
Target sequence (P63096 whole entry, looked up): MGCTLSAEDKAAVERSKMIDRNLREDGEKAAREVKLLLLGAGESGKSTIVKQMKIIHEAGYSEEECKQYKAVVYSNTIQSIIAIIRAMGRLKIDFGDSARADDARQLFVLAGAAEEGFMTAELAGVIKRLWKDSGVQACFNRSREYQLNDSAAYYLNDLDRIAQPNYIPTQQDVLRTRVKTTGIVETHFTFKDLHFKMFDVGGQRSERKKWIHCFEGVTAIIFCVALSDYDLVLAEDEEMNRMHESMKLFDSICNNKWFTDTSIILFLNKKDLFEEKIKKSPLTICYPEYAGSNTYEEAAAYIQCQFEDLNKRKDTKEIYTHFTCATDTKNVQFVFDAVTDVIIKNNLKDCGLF
HPGD block: HPGD (human) dehydrogenase inhibition; P15428; Potency, µM, inactives show at the top dose activity change, negative = inhibition, most hits filed as inhibitors; hit rate 4.3% among 150,000; purified HPGD, NADH fluorescence kinetic, PGE2 substrate; active means well fitted inhibition curve with a large enough effect, not every such curve was filed as active; inconclusive means small, poorly fitted or top-dose-only effect, or another doubt; inactive means no such curve, though single readings can be large or run the other way; further: potency means the concentration at half of the fitted maximal effect; on the % scale 0 is the no-effect control and ±100 the full control effect
Target sequence (P15428 whole entry, looked up): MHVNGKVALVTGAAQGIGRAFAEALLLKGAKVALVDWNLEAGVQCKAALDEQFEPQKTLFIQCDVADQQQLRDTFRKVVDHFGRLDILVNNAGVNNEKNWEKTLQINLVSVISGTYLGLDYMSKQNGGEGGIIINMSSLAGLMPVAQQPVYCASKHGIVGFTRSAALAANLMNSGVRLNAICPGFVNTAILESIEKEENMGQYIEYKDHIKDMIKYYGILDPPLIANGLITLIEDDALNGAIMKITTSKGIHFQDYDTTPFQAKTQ
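20 nM HPGD preincubated 15 min at room temperature with compound in 50 mM Tris-HCl pH 8, 0.01% Tween 20. Started with 1 mM NAD+ and 30 uM prostaglandin E2; NADH fluorescence (360/450 nm) read 5 times over 30-s intervals, last minus first.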
An asterisk follows results filed as active; u = inconclusive; x = not tested or not shown; [ ] = remark or other dose. Unless noted, the call rests on the fitted dose curve; in most records, active means well fitted curve in the direction sought with a large enough effect; inconclusive means small, poorly fitted or top-dose-only effect, or another doubt; inactive means no such curve, though single readings can be large; an effect the other way counts as inactive or inconclusive.

SMILES	HttQ103 aggreg	PNC assembly inh	ALDH1A1 block	HTT ATP protect	RGS12 GoLoco inh	HPGD block
C=CCn1c(SCC(=O)C(C)(C)C)nnc1-c1ccccn1	3.9%	187.6	u	-17.5%[0.074 µM]	9.5%	-20.7%
Cc1c(C(=O)NCCN2CCOCC2)oc2ccc(S(=O)(=O)N3CCCCCC3)cc12	-10.7%	u	25.1µM*	-5.0%	4.2%	-16.9%
Cc1ccc(NC(=O)COC(=O)c2ccc([N+](=O)[O-])o2)cc1S(=O)(=O)N1CCCCC1	25.9%	x	25.1µM*	-23.4%	6.0%	x
COc1cc(C2N(c3ccccn3)C(=O)C3CCCN32)cc(OC)c1OC (stereo not drawn)	-4.3%	u	22.4µM*	-8.8%	x	x
O=C(/C(=N\Nc1ccc([N+](=O)[O-])cc1)Sc1nnnn1-c1ccccc1)c1ccccc1	u	-11.3	3.16µM*	15.8%[10 µM]	38.5%	-11.2%
Cc1ccc(CC2CC(=O)N(Cc3ccco3)C2=O)cc1 (stereo not drawn)	2.1%	-5.2	18.9µM*	10.2%	0.7%	-10.8%
COc1ccc(NC(=O)CSc2ncccc2C(=O)OC(C)C)cc1OC	u	-11.6	0.0794µM*	24.3%[10 µM]	13.2%	-14.1%
O=C(Nc1ccccc1)C1=C[C@H](c2ccc3c(c2)OCO3)C[C@H](OCc2ccc(CO)cc2)O1	4.7%[9.22 µM]	x	28.2µM*	-33.2%[10 µM]	15.0%	x
Cc1oc(-c2cc(F)ccc2F)nc1CN1CCN(C)C(=O)[C@@H]1C	3.6%[9.22 µM]	x	8.8%	10.0%[10 µM]	2.8%	x
CC(=O)c1ccc(NC2=C(N3CCOCC3)C(=O)c3ccccc3C2=O)cc1	-3.4%	17.2	u	-46.6%	-5.1%	-1.1%
CC(OC(=O)CN(C)S(=O)(=O)c1ccc(Cl)cc1)C(=O)Nc1ccc(N2CCOCC2)cc1 (stereo not drawn)	16.6%	13.1	6.8%	-20.5%[10 µM]	-6.2%	-6.1%
CCCCNC(=S)NCCN1CCN(C(=S)NCCCC)CC1	15.2%	x	-2.6%	1.9%[10 µM]	6.2%	x
COc1cc(OC)cc(C(=O)NC(=S)Nc2ccc(N3CCCC3)cc2)c1	22.1%	u	11.2µM*	18.7%[10 µM]	0.3%	-10.8%
S=C(c1ccc(N2CCOCC2)cc1)N1CCOCC1	-4.0%	-3.4	2.24µM*	-16.8%[0.074 µM]	-19.2%	7.94µM*
COc1ccc(Cn2c(=S)[nH]c3ccccc32)cc1	26.8%[9.22 µM]	x	-4.3%	-20.7%	4.6%	x
CC(C)(C)NC(=O)C(c1ccc(I)cc1)N(CCN1CCOCC1)C(=O)CCCNC(=O)c1ccccc1 (stereo not drawn)	x	x	1.7%	-38.7%	4.6%	-5.0%
COC(=O)c1ccc(NN=Nc2ccc(C)cc2)cc1	-14.2%	8.1	u	22.5%[10 µM]	1.4%	u
CC1=NN(C(N)=S)C(=O)C1N=Nc1ccccc1C (stereo not drawn)	-13.6%	-2.1	5.01µM*	19.2%[10 µM]	19.6%	-26.3%
CCOC(=O)c1[nH]c(C)c(C(=O)Nc2cc(OC)ccc2OC)c1C	-0.4%	-107.5*	-13.2%	-56.5%[10 µM]	16.7%	-12.1%
CCOc1ccc(N=Nc2c(N)[nH][nH]c2=O)cc1	-1.0%	u	18.9µM*	x	-17.6%	-13.4%
O=C(N/C(=C\c1cccc([N+](=O)[O-])c1)C(=O)N1CCCCC1)c1cccs1	5.6%	-4.7	20µM*	14.9%[10 µM]	-0.2%	-4.5%
COc1ccc(Cl)cc1NC(=O)CCc1nc(-c2ccccc2F)no1	-8.7%	x	4.2%	-26.6%	-4.6%	x
O=C(O)c1ccc(C2CCCCC2)cn1	3.16µM*	u	-6.1%	-43.2%	-56.3%	-16.1%
CN(C)S(=O)(=O)N1CCN(CC(O)COc2ccc3cc(Br)ccc3c2)CC1 (stereo not drawn)	11.2µM*	u	-8.7%	-31.9%[0.074 µM]	-0.6%	-13.9%
COc1ccccc1C1N(c2cc(Cl)ccc2OC)C(=O)C2CCCN21 (stereo not drawn)	-14.3%	-105.7*	20.4%	-3.4%	7.4%	0.9%
SMILES	HttQ103 aggreg	PNC assembly inh	ALDH1A1 block	HTT ATP protect	RGS12 GoLoco inh	HPGD block
O=C(CCNc1cc(Cl)cc(Cl)c1)c1ccco1	0.5%	-3.3	7.94µM*	6.7%	-2.8%	-15.8%
O=[N+]([O-])c1ccc(N2CCN(C(=S)Nc3ccc(F)cc3F)CC2)cc1	11.0%	x	11.2µM*	-11.7%	12.4%	x
O=C(NCCc1c[nH]c2ccccc12)C1CCC(Cn2c(=S)[nH]c3ccccc3c2=O)CC1 (stereo not drawn)	u	24.9	8.2%	-25.6%[10 µM]	9.7%	-12.8%
CCOC(=O)c1[nH]c2c(c1C)C(=O)CC(c1ccco1)C2 (stereo not drawn)	u	-108.4*	u	-45.4%	-4.3%	-19.2%
O=C(Nc1ccccc1)N1CCn2c1nc1ccccc12	6.6%	u	-1.2%	-8.1%	15.7%	-6.2%
COC(=O)NC(c1ccc(F)cc1)C(C(C)=O)C(=O)OC (stereo not drawn)	x	x	28.0%[13.5 µM]	-9.2%[10 µM]	x	x
COc1ccc(S(=O)(=O)Nc2ccccc2SC)cc1C	u	35.2	u	-0.9%[10 µM]	-1.5%	-7.3%
COC(=O)[C@@]1(Cc2ccc(F)cc2)[C@H]2c3cc(C(=O)N4CCCC4)n(Cc4ccccn4)c3C[C@H]2CN1C(=O)c1ccccc1	x	x	7.0%	26.1%	7.3%	-8.4%
Cc1ccc(C(=O)NC(=S)NNC(=O)CC#N)cc1	x	x	-0.1%	x	0.8%	x
CCCn1c(SCC(=O)NCc2ccccc2)n[nH]c1=O	7.1%	x	9.8%	-32.7%	0.3%	x
O=C(c1cccc(C(F)(F)F)c1)C1CCCN(C(=O)CCCn2cncn2)C1 (stereo not drawn)	19.3%	x	0.7%	-18.2%	-7.0%	x
CC1=CC2=NC(=O)/C(=C\c3cccn3CCOc3cc(C)ccc3C)C(=N)N2O1	u	-11.0	-8.9%	11.5%[10 µM]	5.6%	-10.4%
CCOC(=O)c1ccc2[nH]cc(C(C)=O)c(=O)c2c1	-20.6%	-13.4	u	8.1%[10 µM]	90.9%	u
O=c1c(-c2ccccc2)nc2cnc(Oc3cccc(Cl)c3)nc2n1C[C@H]1CCCO1	x	x	u	-26.2%	-3.4%	x
O=C(NC(=S)Nc1ccc2ncccc2c1)c1ccccc1	3.5%	x	3.55µM*	-44.9%	-4.1%	x
CC(C)NC(=O)/C(C#N)=C/c1cccc(NC(=O)c2ccccc2Cl)c1	24.7%	32.4	14.1µM*	20.2%[10 µM]	10.8%	-22.5%
CCC(C)O (stereo not drawn)	x	x	5.4%	12.7%	-2.1%	-6.6%
C=C1C[C@@]23C[C@]1(O)CC[C@@H]2[C@]12C=C[C@@H](O)[C@@](C)(C(=O)O1)[C@@H]2[C@@H]3C(=O)O	x	x	x	9.9%	x	x
CC1CN(CCc2ccccc2)c2nc3c(c(=O)[nH]c(=O)n3C)n2C1 (stereo not drawn)	-0.6%	28.3	-14.4%	-19.8%	-0.1%	-6.0%
O=C(CSc1nnc(-c2cccnc2)n1-c1ccccc1)Nc1ccccc1	-7.8%	-100.0*	1.2%	-13.7%[10 µM]	0.9%	-14.7%
